The list is not random: actives were taken first. Their share in the collection is about 2.4%.
STAT3 inh-1 – reduces IL-6 driven STAT3 reporter signal; actives 0.89% (n = 190,000); inhibition, % at 5.5 µM; U3A cells, IL-6 STAT3-luciferase reporter, luminescence; host cell line lacks STAT1; AID 862;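 active = inhibition above the mean inhibition across all screened compounds plus 3 SD, cut at about 44% in these data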;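 note: 0% = DMSO only wells and 100% = 100 µM nifuroxazide control wells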
HSF1 inh – HSF1 inhibition | NIH3T3-HGL HSE-luciferase, MG132-induced, luminescence 8 h; hits give low values | actives 0.77% (n = 300,000) | AID 2098 | activity change, negative = inhibition, % at 7.5 µM (by protocol);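 active = more than half of replicate wells show activity change below -50%, luminescence cut by over half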;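 note: luciferase reports HSF-1 transcriptional activity via heat shock element; 0% = median of DMSO wells and -100% = zero luminescence signal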
STAT1 inh-1 – inhibitors of IFN-gamma induced STAT1 signaling; NIH 3T3 STAT1-luciferase reporter, luminescence; inhibition, % at 5.5 µM; actives 0.35% (n = 200,000);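 active = inhibition above a set limit, the mean inhibition across all tested compounds plus 3 SD, cut at about 34% in these data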;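 note: 0% = IFN-gamma with DMSO and 100% = IFN-gamma with 300 µM nifuroxazide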
TRAIL sens C8 – sensitizes caspase-8 expressing cells to TRAIL; actives 1% (n = 360,000); inhibition (viability loss, TRAIL sensitization), % at 10 µM; NB7+C8 cells + TRAIL, ATPlite viability luminescence; AID 624354;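 active = compounds causing at least 50% loss of cell viability in the single-dose screen, relative to plate controls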
PPC-1+TRAIL kill – kills PPC-1 cancer cells in the presence of TRAIL. actives 0.41% (n = 220,000). PPC-1 cells + TRAIL, ATPLite viability luminescence. AID 1443. cell killing (% activity), % at 4 µM or 5 µM;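 active = cell killing above 50% in the first pass at 4 µM, then a duplicate retest at 5 µM averaging 50% or more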;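 note: plate controls were cells with TRAIL plus DMSO for no effect and medium-only wells lacking cells for full effect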
HSP90 refold inh – inhibitors of HSP90 luciferase refolding in rabbit reticulocyte lysate; luciferase refolding luminescence, 3 h; inhibition, % at 5.6 µM; actives 0.91% (n = 290,000); AID 1789;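 active = inhibition above the screen-wide mean plus 3 SD, computed separately per campaign, cut at about 16% in these data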;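 note: 0% = DMSO wells and 100% = 60 µM geldanamycin wells; inhibitors lower the luminescence because luciferase stays unfolded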
STAT3 inh-2 – confirmation of STAT3 signaling inhibitors | actives 45% (n = 1,200) | inhibition, % at 5.7 µM | shares compounds with STAT3 inh-1 | U3A cells, IL-6 STAT3 luciferase reporter, luminescence; cell line lacks STAT1;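 active = inhibition above the hit cutoff computed for the primary STAT3 screen, cut at about 44% in these data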;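 note: 0% = IL-6 plus DMSO and 100% = IL-6 plus nifuroxazide control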
NFkB inh 2 – counter-screen for STAT3 inhibitors: NF-kappaB inhibition; shares compounds with STAT3 inh-1; HEK293T NF-kB luciferase reporter, TNF-alpha induced; inhibition, % at 5.7 µM; actives 36% (n = 1,200); AID 1308;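 active = inhibition above the mean of solvent-only control wells plus 3 SD, cutoff set per campaign, cut at about 13% in these data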;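 note: 0% = TNF-alpha with DMSO and 100% = TNF-alpha with MG high control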
STAT1 inh STAT3c – inhibits STAT1, counter-screen to STAT3 inhibitors; shares compounds with STAT3 inh-1; NIH 3T3 STAT1-luciferase reporter, IFN-gamma induced, luminescence; inhibition, % at 5.7 µM; actives 27% (n = 1,200); AID 1317;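 active = inhibition above the mean plus 3 SD of solvent-only control wells, limit set per screening run, cut at about 16% in these data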;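 note: 0% = DMSO with IFN-gamma and 100% = nifuroxazide control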
STAT1 inh-2 – confirmation of STAT1 signaling inhibitors. shares compounds with STAT1 inh-1. NIH 3T3 STAT1-luciferase reporter, IFN-gamma, luminescence. inhibition, % at 5.5 µM. actives 55% (n = 200). AID 1263;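 active = triplicate mean inhibition exceeding the hit cutoff computed for the primary STAT1 screen, cut at about 35% in these data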;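 note: 0% = DMSO with IFN-gamma and 100% = 300 µM nifuroxazide with IFN-gamma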
NFkB inh STAT1ct – counter-screen for STAT1 inhibitors: NF-kappaB inhibition; actives 30% (n = 200); shares compounds with STAT1 inh-1; HEK293T NF-kB luciferase reporter, TNF-alpha induced, luminescence; inhibition, % at 5.7 µM;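 active = inhibition above the mean of solvent-only control wells plus 3 SD of those wells, cut at about 15% in these data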;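 note: 0% = DMSO with TNF-alpha and 100% = MG-132 control with TNF-alpha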
STAT3 inh 2 – inhibits STAT3, counter-screen to STAT1 inhibitors; shares compounds with STAT1 inh-1; U3A cells, IL-6 STAT3 luciferase reporter, luminescence; cells lacking STAT1; inhibition, % at 5.7 µM; actives 20% (n = 200); AID 1310;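 active = inhibition above the mean of solvent-only control wells plus 3 SD, set per campaign, cut at about 25% in these data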;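 note: 0% = IL-6 plus DMSO and 100% = IL-6 plus nifuroxazide control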
PPC1 cytotox – kills PPC-1 cells; shares compounds with PPC-1+TRAIL kill; PPC-1 viability, ATPlite luminescence, overnight; cytotoxicity, % at 5 µM; actives 50% (n = 1,200);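 active = reconfirmed compounds whose average cytotoxicity reaches 50% or more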;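 note: 0% = DMSO-treated cells and 100% = wells holding medium but no cells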
HSP90 inh confirm – HSP90 inhibition, confirmation assay; actives 64% (n = 2,300); rabbit reticulocyte lysate, luciferase refolding luminescence, 3 h; shares compounds with HSP90 refold inh; AID 1846; inhibition, % at 5.9 µM; in the data active = inhibition above about 18%;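 note: 0% = vehicle wells and 100% = reference inhibitor wells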
FLuc counter – blocks native firefly luciferase in HSP90 counter-screen. shares compounds with HSP90 refold inh. purified native firefly luciferase, luminescence. inhibition, % at 5.9 µM. actives 48% (n = 2,300);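 active = inhibition above the mean inhibition of all tested sample wells plus 3 SD, cut at about 10% in these data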;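 note: 0% = DMSO with luciferase and 100% = wells lacking luciferase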
Target sequence (P08659 whole entry, looked up): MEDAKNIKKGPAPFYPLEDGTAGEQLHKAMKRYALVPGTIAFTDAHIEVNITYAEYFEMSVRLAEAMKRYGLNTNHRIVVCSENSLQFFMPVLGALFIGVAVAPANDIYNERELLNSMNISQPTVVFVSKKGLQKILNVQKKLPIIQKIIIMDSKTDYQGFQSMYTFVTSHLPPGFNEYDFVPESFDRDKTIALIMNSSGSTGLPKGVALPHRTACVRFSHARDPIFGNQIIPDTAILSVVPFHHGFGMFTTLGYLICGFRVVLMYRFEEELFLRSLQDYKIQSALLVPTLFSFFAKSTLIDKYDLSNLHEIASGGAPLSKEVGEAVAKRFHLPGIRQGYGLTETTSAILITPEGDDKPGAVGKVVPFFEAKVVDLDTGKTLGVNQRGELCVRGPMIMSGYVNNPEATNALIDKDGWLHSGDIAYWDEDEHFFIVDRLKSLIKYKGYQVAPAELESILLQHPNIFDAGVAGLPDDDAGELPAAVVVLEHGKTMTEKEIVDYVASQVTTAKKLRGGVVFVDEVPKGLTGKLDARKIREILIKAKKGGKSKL
* = called active by the depositor; x = no result shown.

SMILES	STAT3 inh-1	HSF1 inh	STAT1 inh-1	TRAIL sens C8	PPC-1+TRAIL kill	HSP90 refold inh	STAT3 inh-2	NFkB inh 2	STAT1 inh STAT3c	HSP90 inh confirm	FLuc counter	others
CCCCN1C(=O)C(CC(=O)NC2CCCC2)CC(C(=O)N2CCCCCC2)=C1C (stereo not given)	x	x	x	-5	x	x	x	x	x	x	x
Cc1ccc(S(=O)(=O)NCc2ccncc2)cc1C	74*	-2	31	29	33	30*	76*	26*	17*	-1	-4
CN(C)CCCNC(=O)/C(=C/c1ccc(-c2ccc([N+](=O)[O-])cc2)o1)NC(=O)c1ccccc1	x	7	x	3	x	2	x	x	x	x	x
C#Cc1ccc([C@@H]2C=C(C(=O)OCC=C)O[C@H](OCC)[C@H]2CCCO)cc1	x	-6	37*	3	0	4	x	x	x	x	x	STAT1 inh-2=22;NFkB inh STAT1ct=-1;STAT3 inh 2=2
O=C(c1ccccc1)N1CCN(Cc2ccccc2)CC1	-3	-1	3	-10	0	-1	x	x	x	x	x
C/C(=N\NC(=O)c1c[nH]c2ccccc12)c1ccccn1	12	8	-64	20	29	2	x	x	x	x	x
CC(=O)N1CCN(c2ccccc2NC(=O)COc2ccc(Cl)cc2Cl)CC1	-35	11	-12	-2	7	-1	x	x	x	x	x	PPC1 cytotox=10
COc1cccc(-c2cc(C(=O)Nc3cccc(O)c3)no2)c1	89*	-8	0	70*	56*	18*	50*	9	-53	64*	57*	PPC1 cytotox=55*
COCCOCCn1c(CCCO)nc2ccccc21	0	-6	1	2	9	2	x	x	x	x	x
CC(=O)N1CCN(C(=O)COc2ccccc2C(=O)Nc2ccccc2)CC1	10	-2	-1	0	5	-1	x	x	x	x	x	PPC1 cytotox=8
COc1cccc(C(=O)Nc2ccc(NC(=O)C(C)(C)C)cn2)c1	58*	-25	16	77*	71*	33*	8	-14	-67	48*	37*	PPC1 cytotox=73*
COc1cccc2sc(Nc3nc(-c4ccccn4)cs3)nc12	-32	100	-40	28	26	-1	x	x	x	x	x	PPC1 cytotox=30
Cc1ccc2nc(NC(=O)c3ccc(Cl)s3)sc2c1	20	29	-58	42	9	-6	x	x	x	x	x	PPC1 cytotox=10
C#Cc1ccc([C@H]2C=C(C(=O)OCC=C)O[C@@H](OCC)[C@@H]2CCCO)cc1	x	-8	56*	17	2	7	x	x	x	x	x	STAT1 inh-2=36*;NFkB inh STAT1ct=2;STAT3 inh 2=-17
Nc1ccc(-c2cnc(-c3ccc(N)cc3)nc2)cc1	49*	17	-40	73*	-10	21*	5	-33	-106	26*	19*
COc1ccc(CCNC(=O)C2CCCN(S(=O)(=O)c3cccc4nonc34)C2)cc1OC (stereo not given)	1	1	3	-2	-16	0	x	x	x	x	x	PPC1 cytotox=-7
CSCCC(c1nc2ccccc2[nH]1)n1c(/C=C/c2ccc(F)c(F)c2)nc2ccccc21 (stereo not given)	x	x	x	27	x	x	x	x	x	x	x
O=[N+]([O-])c1cccc(-c2nnc(-c3ccc4c(c3)OCO4)o2)c1	10	6	-46	18	15	3	x	x	x	x	x
O=C(CSc1nc2ccccc2c(=O)n1Cc1ccco1)N1CCCC1	4	0	37*	-2	9	-4	x	x	x	x	x	STAT1 inh-2=19;NFkB inh STAT1ct=10;STAT3 inh 2=10
CCNc1nc(NC(C)(C)C)nc(N2CCCCC2)n1	13	2	39*	37	5	0	x	x	x	x	x	STAT1 inh-2=24;NFkB inh STAT1ct=-6;STAT3 inh 2=19
CC1C(=O)Nc2ccccc2N1C(=O)c1ccc(O)cc1 (stereo not given)	x	4	x	-2	x	-3	x	x	x	x	x
CC(C)CNC(=O)C1(C)CCCN1C(=O)C(C)(C)Oc1ccc(Cl)cc1 (stereo not given)	x	x	x	-4	x	x	x	x	x	x	x
O=C(Nc1ccccn1)c1onc2c1CCCC2	69*	-19	-3	77*	67*	36*	53*	16*	-12	76*	68*
CC(=O)Nc1ccc(S(=O)(=O)NC2(C(F)(F)F)C(=O)Nc3c2c(=O)n(C)c(=O)n3C)cc1 (stereo not given)	-2	-9	6	-5	2	-1	x	x	x	x	x	PPC1 cytotox=-2
CC(C)C[C@H]1CN(CCCC[C@@H]2CNC(=O)C(=O)N2Cc2ccccc2)C(=O)C(=O)N1CCc1ccccc1	x	x	x	-7	x	x	x	x	x	x	x
SMILES	STAT3 inh-1	HSF1 inh	STAT1 inh-1	TRAIL sens C8	PPC-1+TRAIL kill	HSP90 refold inh	STAT3 inh-2	NFkB inh 2	STAT1 inh STAT3c	HSP90 inh confirm	FLuc counter	others
COCCNC(=O)C1CCCN(Cc2cccc(C#N)c2)CC1 (stereo not given)	x	x	x	1	x	x	x	x	x	x	x
COCCCNC(=O)c1ccc2sc([C@@H]3O[C@H](CO)[C@H](O)[C@H](O)[C@H]3O)nc2c1	x	x	x	-3	x	x	x	x	x	x	x
Cc1ccc(-c2ccc3c(c2)O[C@H](CN(C)C(=O)Nc2ccc(C(F)(F)F)cc2)[C@H](C)CN([C@H](C)CO)S3(=O)=O)cc1	x	x	x	-2	x	x	x	x	x	x	x
COc1ccc(NC(=O)CN2CCN(CC(=O)Nc3cc(OC)cc(OC)c3)CC2)cc1	x	x	x	5	-2	x	x	x	x	x	x	PPC1 cytotox=4
Cc1csc(NC(=O)c2cc3c(s2)CCCC3)n1	86*	4	24	78*	66*	35*	55*	-1	-62	50*	50*	PPC1 cytotox=69*
COc1ccc(C(=O)Nn2c(SCC(=O)NC3CCCCC3)nc3ccccc3c2=O)cc1	51*	-64*	28	38	48	62*	9	-2	-54	71*	65*
COc1ccc(C(=O)Nn2c(SCC(=O)NCc3ccco3)nc3ccccc3c2=O)cc1	67*	-75*	9	33	34	56*	34	24*	-50	65*	65*	PPC1 cytotox=35
CN(C)c1ccc(/C=N/NC(=O)c2ccn(C)n2)cc1	x	3	x	49	39	-1	x	x	x	x	x	PPC1 cytotox=26
Cc1ccc(-c2cc(C(=O)N3CCCC3)no2)cc1	76*	-28	29	68*	66*	20*	48*	16*	-39	65*	52*	PPC1 cytotox=68*
CCCCS/C(N)=N/N=C/c1cc(C)ccc1O	1	26	-2	-6	17	-5	x	x	x	x	x
NNC(=O)c1cccc(COc2ccc(Br)cc2)c1	79*	-35	32	23	12	60*	71*	33*	31*	49*	17*

High-throughput results from PubChem.
